High-throughput results (PubChem BioAssay)
This is a sample that favours compounds with a hit; in the whole collection about 1.3% have one here.
AmpC inh no detg: blocks E. coli AmpC beta-lactamase in detergent-free assay; Potency, µM (doses to about 57.1 µM), for the others: at the top dose activity change, negative = inhibition, hits mostly inhibitors; AmpC nitrocefin hydrolysis, absorbance 480 nm, 0.0001% Triton; hit rate 0.52% among 330,000; P00811;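 also: plate controls were no compound for no effect and no enzyme for full effect; nearly all actives have a fitted effect of over 20% in size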
Target sequence (P00811 whole entry, looked up): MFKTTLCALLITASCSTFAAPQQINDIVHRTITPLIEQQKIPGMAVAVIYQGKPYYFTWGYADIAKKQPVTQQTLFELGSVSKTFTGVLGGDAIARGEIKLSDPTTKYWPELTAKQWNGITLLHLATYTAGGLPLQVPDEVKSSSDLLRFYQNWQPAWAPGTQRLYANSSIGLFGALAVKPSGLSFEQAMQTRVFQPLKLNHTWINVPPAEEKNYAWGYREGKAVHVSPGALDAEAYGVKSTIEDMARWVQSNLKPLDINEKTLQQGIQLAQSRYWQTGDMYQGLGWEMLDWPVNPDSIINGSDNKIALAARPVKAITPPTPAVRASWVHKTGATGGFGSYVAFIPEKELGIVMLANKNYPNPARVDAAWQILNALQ
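AmpC (5.3 nM in the dispensed reagent) in 20 mM phosphate pH 7.0 with 0.01% (detergent screen) or 0.0001% Triton X-100 was preincubated with compounds for 15 min at room temperature. Nitrocefin was then added from an 800 uM solution, and hydrolysis was followed at 480 nm.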
LmPK inhibitor: inhibitors of Leishmania mexicana pyruvate kinase | Q27686 | purified LmPK, Kinase-Glo ATP luminescence, 1 h | Potency, µM (doses to about 57.5 µM), inactives show top-dose activity change, negative = inhibition, hits mostly inhibitors | hit rate 0.37% among 290,000 | AID 1721
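Purified LmPK (0.1 nM) with 0.5 mM PEP and 0.1 mM ADP in imidazole buffer pH 7.2 with MgCl2/KCl, 1 h at room temperature. ATP formed was read by luciferase luminescence and normalized to no-enzyme and uninhibited controls.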
AmpC inh detg: blocks E. coli AmpC beta-lactamase in detergent assay; P00811; Potency, µM (top dose mostly 114 µM), for the others: top-dose activity change, negative = inhibition, hits mostly inhibitors; hit rate 0.041% among 370,000; AmpC hydrolysis of nitrocefin, absorbance 480 nm, 0.01% Triton;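 also: 0% = no-compound wells and -100% = no-enzyme wells; nearly all actives have a fitted effect of over 25% in size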
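AmpC (5.3 nM in the dispensed reagent) in 20 mM phosphate pH 7.0 with 0.01% (detergent screen) or 0.0001% Triton X-100 was preincubated with compounds for 15 min at room temperature. Nitrocefin was then added from an 800 uM solution, and hydrolysis was followed at 480 nm.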
FBPA Giardia inh: Giardia lamblia aldolase inhibition. purified Giardia FBPA. AID 2451. hit rate 0.71% among 290,000. Potency, µM (series often up to 59.6 µM), for the others: top-dose activity, negative = inhibition, actives largely listed as inhibitors. A8B2U2; also: nearly all actives have a fitted effect of over 55% in size
Target sequence (A8B2U2 whole entry, looked up): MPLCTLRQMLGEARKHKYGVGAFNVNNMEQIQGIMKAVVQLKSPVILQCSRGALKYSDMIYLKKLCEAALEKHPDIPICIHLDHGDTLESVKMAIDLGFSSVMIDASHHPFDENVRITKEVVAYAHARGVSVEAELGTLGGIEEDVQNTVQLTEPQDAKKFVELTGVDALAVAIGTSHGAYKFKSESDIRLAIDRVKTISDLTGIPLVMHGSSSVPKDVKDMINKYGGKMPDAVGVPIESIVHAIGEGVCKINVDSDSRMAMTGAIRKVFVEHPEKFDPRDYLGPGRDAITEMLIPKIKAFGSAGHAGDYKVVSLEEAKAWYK
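Giardia FBPA (40 nM reagent) was preincubated 10 min at RT with compound (up to 57.5 uM final), then substrate plus GAPDH/TPI/NAD/arsenate coupling system with diaphorase/resazurin was added; resorufin fluorescence (525/598 nm) was read after 20 min.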
AMA1-RON2 inh: AMA1-RON2 (P. falciparum) interaction inhibition | hit rate 0.2% among 360,000 | AlphaScreen AMA1-biotinylated RON2 peptide binding | Potency, µM (titrated, usually from 58.2 µM), for inactives: top-dose activity change, negative = inhibition, most hits filed as inhibitors;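 also: 0% = vehicle wells and -100% = peptide control; nearly all actives have a fitted effect of over 45% in size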
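AMA1 (3D7) with his tag at 25 nM final met compounds first, then biotinylated RON2 peptide at 25 nM; detection used donor plus acceptor beads, 10 µg/mL apiece, read by AlphaScreen after 30 min at room temperature.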
* = called active by the depositor; u = inconclusive; x = no result shown; [ ] = dose if it differs, or a comment. Calls follow the shape of the dose curve; as a rule, active = well fitted curve in the direction sought with a large enough effect; inconclusive = small, poorly fitted or top-dose-only effect, or another doubt; inactive = no such curve, though single readings can be large; an effect the other way counts as inactive or inconclusive. Unless noted, % is scaled to controls: 0 for no effect and ±100 for the full control effect; potency is read from the fitted curve at half-maximal effect.

SMILES	AmpC inh no detg	LmPK inhibitor	AmpC inh detg	FBPA Giardia inh	AMA1-RON2 inh
Cc1nc(Sc2nnnn2-c2ccccc2)c(C#N)c(C)c1C	-11.3%	8.4%	u	-5.8%	-5.6%
O=[N+]([O-])c1ccc(C(O)CN=Cc2ccc(O)cc2O)cc1 (configuration not stated)	12.6µM*	3.9%	-3.6%	-7.6%	73.3%
CCCN1C(=O)c2cc(C(=O)Nc3ccc(OC)cc3OC)ccc2C1Nc1ccc(OC)cc1OC (configuration not stated)	156.2%	15.6%	0.1%	-15.4%	14.1µM*
CCn1c(O)c(/C=C/C=C/C=Nc2ccccc2)sc1=S	-30.5%	-9.4%	5.6%	-19.0%	27.3%
COc1ccc(OC)c2sc(N3CCc4ccccc4C3)nc12	34.8%	1.8%	u	-14.3%	-24.8%
Cc1ccc(N2CCN(c3nc4c(S(=O)(=O)c5ccc(C)c(C)c5)nnn4c4ccccc34)CC2)c(C)c1	x	x	20.2%	x	x
O=C(c1cc(S(=O)(=O)N2CCCC2)c[nH]1)N1CCN(c2cccc(Cl)c2)CC1	x	x	-7.6%	x	x
O=C1Nc2ccc(F)cc2C12Nc1ccccc1-c1nnc(SCc3ccccc3)nc1O2 (configuration not stated)	17.8µM*	2.0%	-9.9%	-26.7%	-9.4%
O=C(Nc1nc2c(s1)CCCC2)c1ccc(Br)o1	-38.6%	u	-13.0%	-11.3%	-7.2%
O=C(Nc1nc(-c2ccncc2)cs1)C1c2ccccc2Oc2ccccc21	-6.2%	-0.5%	-3.5%	12.7%	-26.7%
O=C(CCn1cccn1)Nc1ccc2c(c1)OCO2	-20.6%	-4.3%	5.0%	-10.3%	28.8%
Cc1cc(C(=O)NCc2ccc3c(c2)OCO3)ccc1[N+](=O)[O-]	-26.4%	-1.0%	5.2%	-4.7%	9.1%
CSCC[C@H](N)C(=O)N[C@@H](C)C(=O)NCC(=O)N[C@@H](CCCN=C(N)N)C(=O)N[C@@H](CO)C(=O)NCC(=O)N[C@@H](CC(=O)O)C(=O)N[C@@H](CO)C(=O)N[C@@H](CC(=O)O)C(=O)N[C@@H](CCC(=O)O)C(=O)N[C@@H](CC(=O)O)C(=O)N[C@@H](CC(C)C)C(=O)N[C@@H](CC(C)C)C(=O)N[C@@H](CCCCN)C(=O)N[C@@H](C)C(=O)N[C@H](C(=O)O)C(C)C	x	x	x	-0.1%	x
Cc1ccc(C)c2[nH]c(=O)c(CCNC(=O)c3ccc(S(=O)(=O)N(C)C)cc3)cc12	2.82µM*	-0.5%	-14.9%	5.8%	-5.6%
CC(NC(=O)Nc1ccccc1)C(c1cccs1)N1CCOCC1 (configuration not stated)	-12.4%	7.3%	u	-4.9%	2.6%
CCc1ccc(C2CC(c3ccco3)=NN2S(C)(=O)=O)cc1 (configuration not stated)	227.1%	12.6µM*	-0.8%	2.6%	-17.5%
O=C(NC(=S)N1C[C@H]2C[C@H](C1)c1cccc(=O)n1C2)c1ccc(Cl)cc1	-5.7%	-15.2%	u	u	117.3%
O=C1N=c2ccccc2=C1c1sc(NS(=O)(=O)c2ccccc2)nc1O	-40.0%	-20.4%	1.7%	-2.0%	0.0%
CC(=O)c1ccc(NC(=O)COC(=O)c2ccccc2N=Nc2ccc(N(C)C)cc2)cc1	13.5%	1.2%	-0.3%	0.8%	11.2µM*
O=c1[nH]c2ccc(Br)cc2c(-c2ccccc2)c1CN1CCOCC1	52.8%	3.3%	u	-17.0%	-10.4%
CCc1ccc(NC2=CC(=O)C(=O)c3ccccc32)cc1	-24.6%	x	-5.1%	x	-7.1%
COc1ccc(OC)c(/C=N/NC(=O)c2[nH]ncc2Br)c1	-21.7%	-0.4%	2.7%	-11.7%	47.3%
CN(C)c1ccc(N=Nc2ccccc2C(=O)OCC(=O)N(C)c2ccccc2)cc1	8.1%	2.3%	-11.5%	2.4%	14.1µM*
S=C(NCc1ccco1)Nc1cc(-c2ccccc2)[nH]n1	15.8µM*	-3.2%	-2.4%	0.7%	22.4%
CCc1cc(C(=O)NCc2ccccc2)no1	x	x	-2.8%	x	x
SMILES	AmpC inh no detg	LmPK inhibitor	AmpC inh detg	FBPA Giardia inh	AMA1-RON2 inh
Cc1nnc(N/N=C\c2ccc(-c3ccccc3[N+](=O)[O-])o2)n1N	-25.9%	-1.1%	-4.8%	1.77µM*	-12.8%
CCCCn1nc2cc(C(=O)NCc3cc(C(F)(F)F)cc(C(F)(F)F)c3)ccc2c1OC	5.62µM*	0.5%	1.3%	-2.1%	-2.8%
Cc1ccc(S(=O)(=O)N2CCCCC2)cc1NC(=O)COC(=O)c1ccc(=O)[nH]c1	-14.2%	x	3.5%	x	7.3%
Cc1ccc(NC(=O)COC(=O)c2ccccc2Nc2ccccc2)cc1	25.1µM*	-1.1%	-2.2%	0.1%	13.7%
O=c1c2ccccc2nc(/C=C/c2cccnc2)n1Cc1ccccc1	26.0%	-3.0%	-6.2%	-4.1%	31.6µM*
CC(C)c1ccc(NC(=O)CSc2nc(=O)[nH]c3c2CCCC3)cc1	35.5µM*	x	-14.8%	x	-5.9%
O=C(NCC1CC1)c1csc([C@@H]2O[C@H](CO)[C@H](O)[C@H](O)[C@H]2O)n1	x	x	x	x	0.5%
C[C@H]1[C@H](NC(=O)C(=NOC(C)(C)C(=O)O)c2csc(N)n2)C(=O)N1S(=O)(=O)O	5.01µM*	x	3.98µM*	x	18.8%
Nc1cnccc1C(=O)O	2.6%	-7.4%	1.4%	12.6µM*	4.8%
Cc1cccc(NC(=O)c2cnc3sccn3c2=O)c1C	2.82µM*	-10.2%	u	2.1%	x
CN(C)C(=S)SC(=S)N(C)C	x	x	x	15.8µM*	x
c1cnc2c(c1)ccc1cccnc12	-27.1%	-7.9%	u	19.9µM*	-10.8%
O=C(NCc1ccco1)c1cc2ccc(O)cc2oc1=O	-17.0%	14.1µM*	-1.2%	0.1%	-11.1%
COC(=O)C1=C[C@@H](C(=O)OC)C2C3=C(C(=O)[C@@]2(C)NC(=O)c2ccccc2)[C@H](c2ccccc2)n2c(=O)n(-c4ccccc4)c(=O)n2[C@@H]3C1 (some centres not stated)	x	x	x	-2.7%	x
COc1ccccc1NC(=O)c1sc2ncn(Cc3ccc(C)cc3)c(=O)c2c1C	0.316µM*	5.3%	-3.8%	-0.6%	-3.4%
Cc1ccc(-n2nnc(-c3nccs3)n2)cc1	-9.3%	14.1µM*	-8.0%	1.9%	1.4%
Cc1cc(N2CCN(C)CC2)nc2ccc(NC(=O)Nc3ccccc3Br)cc12	x	x	19.1%	x	x
COc1ccc(-c2csc(NC(=O)CSc3ccc(Br)cc3)n2)c(OC)c1	35.5µM*	0.1%	-1.2%	0.0%	-16.1%
O=c1[nH]c2ccc(Br)cc2c(-c2ccccc2)c1N1CCOCC1	1µM*	-2.5%	u	0.1%	-3.6%
COc1ccc(-c2ccc(SC)nn2)cc1	-3.0%	14.1µM*	-13.5%	-9.9%	0.2%
CNC[C@H](O)c1ccc(O)c(O)c1	-26.3%	-5.8%	-0.9%	17.7µM*	u
O=C(NN=Cc1ccc(O)c(O)c1)c1ccccc1	x	x	x	x	8.7%
CC1CCC(NC(=O)Cn2ncc3ccccc32)CC1 (configuration not stated)	2.51µM*	1.6%	u	6.3%	-4.1%
CC(C)N(Cc1ccccc1)C(=O)CN1C(=O)CSc2ccc(S(=O)(=O)N3CCCC3)cc21	x	x	-0.4%	x	x
Cc1ccc(Cl)cc1NC(=O)N1CCC2(CC1)Oc1ccccc1C(=O)N2Cc1ccccc1F	x	x	-2.3%	x	x
